# Results as given in PubChem BioAssay.
# Values joined by “and” are separate entries in the source; they are usually repeats but may differ in a detail not shown here. Identical values can stand only once. Some structures have more than one record in an assay (separate samples or runs), and their calls can disagree. Active and inactive are the calls of the source.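 The calls were made as follows, unless noted: active = normalized viability below 100% at a tested concentration; inactive = the rest.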
# Experiments:
# [1] = stimulators of nuclear beta-catenin in C2C12, primary screen, imaging, WNT3A-conditioned medium, mouse C2C12, NPC library (AID 1117326; in the data active = nuclear beta-catenin stimulation mostly above about 4.2%, no sharp cut-off; inactive = mostly below about 10%); details: stronger effect = higher value
# [2] = stimulators of insulin release from INS-1E, primary screen, cell-based, 5 mM glucose, NPC library (AID 1117329;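 active = compound raises insulin release from rat beta cells at 5 mM glucose, no numeric limit stated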); details: rat INS-1E insulin secretion, at 10 µM, stronger effect = higher value
# [3] = growth inhibition of GSK3B-pretreated HCT116 cells – cell-based, CellTiter-Glo, 0.2 to 20 µM (AID 1117336;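 active = compounds lowering colon cancer cell viability after pretreatment blocking the GSK3B kinase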); details: HCT116 viability after GSK3B inhibitor, at 20 µM, stronger effect = higher value
# [4] = inhibition of endothelial tube formation, primary screen, imaging, VEGF stimulated, CD31 staining, tube area, NPC library (AID 1117340;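 active = compound that reduces growth-factor-driven endothelial tube area in a mixed cell culture, no cutoff stated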); details: VEGF-stimulated ADSC/ECFC co-culture, at 10 µM, stronger effect = higher value
# [5] = glucagon-like peptide 1 release enhancers, primary assay, NCI-H716 cell line, NPC library (AID 1117341;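 active = compound raises GLP1 secretion from the human gut endocrine cells, with no numeric limit stated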); details: NCI-H716 cells, at 10 µM, stronger effect = higher value
# [6] = HCT116 colon cancer cell growth inhibition, primary screen, CellTiter-Glo luminescence, NPC library (AID 1117342;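 active = compounds that lower survival of HCT116 colon cancer cells in the luminescence readout, no numeric limit stated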); details: at 20 µM (top of the series)
# [7] = CellTiter-Glo luminescent readout of SW480 viability loss, NPC library primary (AID 1117343;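 active = compounds that lower viability of the colon cancer cells in the luminescence readout, with no numeric limit stated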); details: CellTiter-Glo luminescence; at 20 µM (top of the series)
# [8] = decreased DLD-1 cellular survival, CellTiter-Glo luminescent readout, NPC compound collection, primary HTS (AID 1117346;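 active = compounds that lower survival of DLD-1 colon cancer cells in the luminescence readout, no cutoff given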); details: DLD-1 viability, CellTiter-Glo luminescence; at 20 µM (top of the series)
# [9] = target: 6-phosphogluconate dehydrogenase, decarboxylating (Homo sapiens) (UniProt P52209); assay: 6PGD enzyme inhibitors, primary screen, biochemical, human, recombinant enzyme, NADPH absorbance (AID 1159550;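 active = at least 20% inhibition of 6-phosphogluconate dehydrogenase activity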); details: recombinant 6PGD, NADPH absorbance 341 nm; at 10 µM; stronger effect = higher value
# [10] = modulation of C. elegans fzo-1 (AID 1259413; call rule not given here;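 also: fzo-1 mutant C. elegans worms in liquid wells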); details: C. elegans fzo-1 modulator screen, mean read-out; stronger effect = higher value
# [11] = differential killing of epithelial or mesenchymal cells, primary screen, imaging, PC-3E GFP, TEM4-18 mCherry, co-culture (AID 1345086;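 active = compounds killing one labelled cell type while sparing the other, by normalised counts and ratio limits, not self-fluorescent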;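 as to all read-outs here: cells exposed to compound for 72 h before imaging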;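 as to red/green cell ratio (normalised): normalised mesenchymal count divided by normalised epithelial count so high means epithelial killing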); details: imaging cell counts, at 1 µM; for red/green cell ratio (normalised): actives lie on both sides, counts scaled to control wells, 1 = unselective
# [12] = sensitizers of A549 cells to miR-34 induction, primary screen, imaging, A549 dox-inducible miR-34, nuclei and caspase counts (AID 1347080;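 active = compounds whose cell count with miR-34 switched on is under 0.7 times the count with it off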); details: A549 miR-34 inducible, Hoechst nuclei count, 48 h
# [13] = survival rescue of mitochondrial mutant cells in low glucose, primary screen, MELAS cybrids, Rieske KO mouse fibroblasts, CellTiter-Glo (AID 1508586;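 active = mean z-score across replicates of 1.96 or higher in either the MELAS or the Rieske mutant cell line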;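 also: z relative to plate mean and SD of compound and empty wells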)
# [14] = target: NAD(+) hydrolase SARM1 (Homo sapiens) (UniProt Q6SZW1); assay: SARM1 TIR NADase inhibitors, cell lysate, NAD-Glo luminescence (AID 1508614;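 active = compound whose remaining NAD level is above about 45 nM, limit read from the data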;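 also: higher remaining NAD means stronger inhibition of SARM1 NADase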); details: SAM-TIR HEK293T lysate NADase, at 1 µM, stronger effect = higher value
# [15] = target: Mitogen-activated protein kinase 7 (Homo sapiens) (UniProt Q13164); assay: ERK5 transactivation activators in reporter cells, primary screen, cell-based, HTS (AID 1508626;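 active = luciferase signal above three times the same-plate solvent-only control wells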;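 also: luciferase driven by Gal4-ERK5 fusion binding five Gal4 sites before minimal TATA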); details: HeLa Gal4-ERK5 transactivation, 18 h, at 5 µM, stronger effect = higher value
# F380Y = assay: modulators of BK channel variants, profiling panel, selectivity assay, cell-based, U2OS BacMam, thallium flux, beta subunits (AID 1259406;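 active = thallium flux through the channel raised or lowered by more than 3 SD from vehicle-only wells, actives on both sides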;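 also: initial slope of Thallos dye fluorescence rise after thallium is added; log ratio against the mean of 0.3% DMSO vehicle wells on the same plate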); details: at 30 µM
# F380Y/beta1 = assay: as above; details: at 30 µM
# F380Y/beta2Delta = assay: as above; details: at 30 µM
# [16] = ovarian cancer cell viability with rucaparib, profiling panel, oncology-focused library, rucaparib conditional (AID 1508598); details: patient-derived ovarian cancer cells, CellTiter-Glo viability, 144 h, stronger effect = lower value
# [17] = ICB984 medulloblastoma cell growth inhibition, synergistic combos for chromothripsis tumors, cisplatin or BGB combos (AID 1671451; call rule not given here;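 also: cells exposed for 96 hours before readout; 0% = vehicle DMSO and 100% = killing by high DMSO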); details: ICB984 medulloblastoma cells, drug combinations, stronger effect = higher value
# [18] = measured here: epithelial PC-3E GFP cell survival
# [19] = measured here: mesenchymal TEM4-18 mCherry cell survival
# [20] = stronger effect = lower value, cell number ratio, induced over uninduced
# [21] = measured here: relative caspase fold change +Dox/-Dox
# [22] = measured here: total cells with miR-34 induction, stronger effect = lower value
# [23] = measured here: total cells without miR-34 induction
# [24] = MELAS cybrid survival, CellTiter-Glo 48 h, stronger effect = higher value
# [25] = Rieske KO mouse fibroblast survival, CellTiter-Glo 72 h
# Sequence of 6-phosphogluconate dehydrogenase, decarboxylating (Homo sapiens) (P52209 whole entry, looked up): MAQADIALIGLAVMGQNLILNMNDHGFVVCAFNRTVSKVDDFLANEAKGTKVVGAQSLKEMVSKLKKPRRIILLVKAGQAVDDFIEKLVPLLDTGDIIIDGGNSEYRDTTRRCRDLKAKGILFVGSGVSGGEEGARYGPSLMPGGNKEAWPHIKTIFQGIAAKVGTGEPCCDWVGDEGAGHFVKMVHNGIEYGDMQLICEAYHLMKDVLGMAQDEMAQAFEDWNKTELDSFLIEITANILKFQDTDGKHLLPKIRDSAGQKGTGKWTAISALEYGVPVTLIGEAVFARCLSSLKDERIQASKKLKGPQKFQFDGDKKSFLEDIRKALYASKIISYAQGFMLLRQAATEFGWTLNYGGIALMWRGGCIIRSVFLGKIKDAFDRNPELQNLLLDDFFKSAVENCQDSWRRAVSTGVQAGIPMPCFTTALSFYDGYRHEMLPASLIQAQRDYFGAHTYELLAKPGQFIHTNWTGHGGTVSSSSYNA
# Sequence of Mitogen-activated protein kinase 7 (Homo sapiens) (Q13164 whole entry, looked up, the tested form may be a part): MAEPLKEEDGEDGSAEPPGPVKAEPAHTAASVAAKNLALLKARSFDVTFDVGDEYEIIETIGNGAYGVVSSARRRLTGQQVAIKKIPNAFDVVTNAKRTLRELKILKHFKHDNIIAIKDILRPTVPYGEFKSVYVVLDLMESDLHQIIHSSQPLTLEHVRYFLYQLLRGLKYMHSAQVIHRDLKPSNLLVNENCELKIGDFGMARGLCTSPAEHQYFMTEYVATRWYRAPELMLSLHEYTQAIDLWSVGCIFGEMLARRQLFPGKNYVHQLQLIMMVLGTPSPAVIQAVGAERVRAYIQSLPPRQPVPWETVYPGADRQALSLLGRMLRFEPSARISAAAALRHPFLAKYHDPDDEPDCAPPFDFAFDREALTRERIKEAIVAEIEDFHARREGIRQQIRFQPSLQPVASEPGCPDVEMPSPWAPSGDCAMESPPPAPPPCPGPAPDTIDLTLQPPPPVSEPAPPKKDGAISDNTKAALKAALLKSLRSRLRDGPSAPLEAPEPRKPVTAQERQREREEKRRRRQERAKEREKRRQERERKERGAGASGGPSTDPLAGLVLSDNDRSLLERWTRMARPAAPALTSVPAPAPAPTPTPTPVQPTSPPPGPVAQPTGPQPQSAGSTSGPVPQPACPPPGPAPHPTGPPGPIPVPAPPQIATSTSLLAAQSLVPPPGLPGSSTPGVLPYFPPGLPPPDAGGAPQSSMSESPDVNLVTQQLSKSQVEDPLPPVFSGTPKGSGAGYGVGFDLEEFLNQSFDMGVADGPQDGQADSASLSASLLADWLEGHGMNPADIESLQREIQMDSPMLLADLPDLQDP
# Sequence of NAD(+) hydrolase SARM1 (Homo sapiens) (Q6SZW1 whole entry, looked up, the tested form may be a part): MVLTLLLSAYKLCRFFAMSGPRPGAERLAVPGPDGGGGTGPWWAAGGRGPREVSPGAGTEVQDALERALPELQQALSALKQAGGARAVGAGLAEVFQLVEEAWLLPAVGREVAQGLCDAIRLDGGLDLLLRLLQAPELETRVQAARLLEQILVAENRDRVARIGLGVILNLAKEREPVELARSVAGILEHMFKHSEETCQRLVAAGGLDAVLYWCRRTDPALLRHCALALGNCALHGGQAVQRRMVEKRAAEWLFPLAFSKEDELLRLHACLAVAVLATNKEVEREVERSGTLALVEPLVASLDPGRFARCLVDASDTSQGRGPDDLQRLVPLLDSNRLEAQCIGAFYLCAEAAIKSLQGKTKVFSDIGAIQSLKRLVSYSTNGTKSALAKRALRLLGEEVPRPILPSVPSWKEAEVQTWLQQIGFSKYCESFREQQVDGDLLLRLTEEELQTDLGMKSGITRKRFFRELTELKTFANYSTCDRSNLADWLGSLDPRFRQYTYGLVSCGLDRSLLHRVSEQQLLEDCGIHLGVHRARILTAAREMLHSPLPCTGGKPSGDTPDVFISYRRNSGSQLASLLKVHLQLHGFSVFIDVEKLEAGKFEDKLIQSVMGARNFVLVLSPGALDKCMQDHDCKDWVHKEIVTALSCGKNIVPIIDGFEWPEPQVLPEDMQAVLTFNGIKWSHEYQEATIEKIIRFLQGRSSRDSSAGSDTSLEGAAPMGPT
smiles,measurement,setting,value
CC(=O)CC(c1ccccc1)c1c(O)c2ccccc2oc1=O (stereo not given),nuclear beta-catenin stimulation,[1]; at 10 µM,3.2% (inactive)
same,nuclear beta-catenin stimulation,"[1]; stimulation, at 2 µM",0.2%
same,insulin secretion stimulation,[2],0.2% (inactive)
same,viability decrease,[3],-5.05% (inactive)
same,tube area decrease,[4],-0.7% (inactive)
same,GLP1 secretion stimulation,[5],3.5% (inactive)
same,inhibition of viability,[6],-17.8% (inactive)
same,viability decrease (inhibition),[7],32.5% (inactive)
same,viability decrease (inhibition),[8],7% (inactive)
same,inhibition,[9],6.78% (inactive)
same,mean signal,[10],249 (inactive)
same,red/green cell ratio (normalised),[11],0.98 (inactive)
same,normalised cell number,[11]; [18],1.05
same,normalised cell number,[11]; [19],1.02
same,fold change,[12]; [20],0.928 (inactive) and 0.882 (inactive) and 0.918 (inactive)
same,fold change,[12]; [21],1.54 and 1.82 and 3.53
same,cell count,[12]; [22],10300 and 5280 and 12200
same,cell count,[12]; [23],11100 and 5980 and 13300
same,z-score,[13]; [24],-0.697 (inactive)
same,z-score,[13]; [25],-0.222
same,remaining NAD,[14],10 nM (inactive)
same,luciferase signal,[15],136 AU (inactive)
same,log fold change Tl+ flux,F380Y,-0.00266 (inactive)
same,log fold change Tl+ flux,F380Y/beta1,-0.0341 (inactive)
same,log fold change Tl+ flux,F380Y/beta2Delta,0.0322 (inactive)
S=c1nc[nH]c2nc[nH]c12,nuclear beta-catenin stimulation,[1]; at 10 µM,-0.9% (inactive)
same,nuclear beta-catenin stimulation,"[1]; stimulation, at 2 µM",0.6%
same,insulin secretion stimulation,[2],0.6% (inactive)
same,viability decrease,[3],77.7% (active)
same,tube area decrease,[4],95.3% (active)
same,GLP1 secretion stimulation,[5],-0.7% (inactive)
same,inhibition of viability,[6],83.2% (active)
same,viability decrease (inhibition),[7],107% (active)
same,viability decrease (inhibition),[8],79.1% (active)
same,inhibition,[9],-3.59% (inactive)
same,mean signal,[10],247 (inactive)
same,red/green cell ratio (normalised),[11],0.76 (inactive)
same,normalised cell number,[11]; [18],1.42
same,normalised cell number,[11]; [19],1.07
same,fold change,[12]; [20],0.793 (inactive) and 0.952 (inactive) and 0.815 (inactive)
same,fold change,[12]; [21],1.23 and 0.341 and 5.81
same,cell count,[12]; [22],5690 and 7180 and 6280
same,cell count,[12]; [23],7180 and 7540 and 7700
same,z-score,[13]; [24],0.0168 (inactive) and 3.92 (active)
same,z-score,[13]; [25],0.195 and 0.755
same,viability,"[16]; at 0.000305 µM, OCI-C5x cells, with rucaparib 10 µM, 100% = cells with rucaparib alone",120% (inactive)
same,viability,"[16]; at 0.000305 µM, OCI-C5x cells, without rucaparib",111% (inactive)
same,viability,"[16]; at 0.000305 µM, OCI-P5x cells, with rucaparib 20 µM, 100% = cells with rucaparib alone",94.6% (active)
same,viability,"[16]; at 0.000305 µM, OCI-P5x cells, without rucaparib",92.1% (active)
same,viability,"[16]; at 0.00122 µM, OCI-C5x cells, with rucaparib 10 µM, 100% = cells with rucaparib alone",110% (inactive)
same,viability,"[16]; at 0.00122 µM, OCI-C5x cells, without rucaparib",105% (inactive)
same,viability,"[16]; at 0.00122 µM, OCI-P5x cells, with rucaparib 20 µM, 100% = cells with rucaparib alone",98.4% (active)
same,viability,"[16]; at 0.00122 µM, OCI-P5x cells, without rucaparib",94.6% (active)
same,viability,"[16]; at 0.00488 µM, OCI-C5x cells, with rucaparib 10 µM, 100% = cells with rucaparib alone",111% (inactive)
same,viability,"[16]; at 0.00488 µM, OCI-C5x cells, without rucaparib",100% (inactive)
same,viability,"[16]; at 0.00488 µM, OCI-P5x cells, with rucaparib 20 µM, 100% = cells with rucaparib alone",99.6% (active)
same,viability,"[16]; at 0.00488 µM, OCI-P5x cells, without rucaparib",90.4% (active)
same,viability,"[16]; at 0.0195 µM, OCI-C5x cells, with rucaparib 10 µM, 100% = cells with rucaparib alone",104% (inactive)
same,viability,"[16]; at 0.0195 µM, OCI-C5x cells, without rucaparib",109% (inactive)
same,viability,"[16]; at 0.0195 µM, OCI-P5x cells, with rucaparib 20 µM, 100% = cells with rucaparib alone",94.9% (active)
same,viability,"[16]; at 0.0195 µM, OCI-P5x cells, without rucaparib",84.4% (active)
same,viability,"[16]; at 0.0781 µM, OCI-C5x cells, with rucaparib 10 µM, 100% = cells with rucaparib alone",123% (inactive)
same,viability,"[16]; at 0.0781 µM, OCI-C5x cells, without rucaparib",95.4% (active)
same,viability,"[16]; at 0.0781 µM, OCI-P5x cells, with rucaparib 20 µM, 100% = cells with rucaparib alone",90.4% (active)
same,viability,"[16]; at 0.0781 µM, OCI-P5x cells, without rucaparib",87.6% (active)
same,viability,"[16]; at 0.313 µM, OCI-C5x cells, with rucaparib 10 µM, 100% = cells with rucaparib alone",106% (inactive)
same,viability,"[16]; at 0.313 µM, OCI-C5x cells, without rucaparib",91.6% (active)
same,viability,"[16]; at 0.313 µM, OCI-P5x cells, with rucaparib 20 µM, 100% = cells with rucaparib alone",89.7% (active)
same,viability,"[16]; at 0.313 µM, OCI-P5x cells, without rucaparib",86.1% (active)
same,viability,"[16]; at 1.25 µM, OCI-C5x cells, with rucaparib 10 µM, 100% = cells with rucaparib alone",105% (inactive)
same,viability,"[16]; at 1.25 µM, OCI-C5x cells, without rucaparib",93.1% (active)
same,viability,"[16]; at 1.25 µM, OCI-P5x cells, with rucaparib 20 µM, 100% = cells with rucaparib alone",87.9% (active)
same,viability,"[16]; at 1.25 µM, OCI-P5x cells, without rucaparib",80.6% (active)
same,viability,"[16]; at 5 µM, OCI-C5x cells, with rucaparib 10 µM, 100% = cells with rucaparib alone",126% (inactive)
same,viability,"[16]; at 5 µM, OCI-C5x cells, without rucaparib",107% (inactive)
same,viability,"[16]; at 5 µM, OCI-P5x cells, with rucaparib 20 µM, 100% = cells with rucaparib alone",79% (active)
same,viability,"[16]; at 5 µM, OCI-P5x cells, without rucaparib",79.9% (active)
same,remaining NAD,[14],10 nM (inactive)
same,luciferase signal,[15],2730 AU (active)
same,inhibition,"[17]; BGB IC20 combo, at 0.005 µM",-10.3% and -30.1% and -29.5%
same,inhibition,"[17]; BGB IC40 combo, at 0.005 µM",-20.2% and -36.3% and -18.2%
same,inhibition,"[17]; BGB IC40 combo, at 0.05 µM",-14.4% and -4.47% and -23%
same,inhibition,[17]; at 0.5 µM,-13.7% (inactive) and -13.9% (inactive) and -17.8% (inactive)
same,inhibition,"[17]; cisplatin combo, at 0.05 µM",-14.4% and -8.61% and -23%
same,inhibition,"[17]; cisplatin combo, at 0.5 µM",-25.2% and -17.5% and -28.1%
same,inhibition,"[17]; cisplatin combo, at 5 µM",-3.58% and -36.1% and -37.1%
same,inhibition,"[17]; measured here: 5 uM single agent, at 5 µM",-34.5% and -9.53% and -28.9%
same,log fold change Tl+ flux,F380Y,-0.0324 (inactive)
same,log fold change Tl+ flux,F380Y/beta1,-0.00111 (inactive)
same,log fold change Tl+ flux,F380Y/beta2Delta,-0.00985 (inactive)
